PubChem BioAssay AID1851 (National Center for Advancing Translational Sciences (NCATS), 2009)
Hit rate of the full screen: of about 16,000 compounds, about 2,600 (16%) were called active. Another 20% or so got no clear call; they are omitted. Calls follow the shape of the dose curve; as a rule, active = well fitted curve in the direction sought with a large enough effect; inconclusive = small, poorly fitted or top-dose-only effect, or effect the other way; inactive = no such curve, though single readings can be large or run the other way. Only a sample is shown.

These molecules were tested against Cytochrome P450 2D6 (Homo sapiens) (UniProt P10635) (assay: Cytochrome panel assay with activity outcomes). Settings: recombinant CYP, pro-luciferin dealkylation, luminescence, p450-cyp2d6; series mostly up to 57.1 µM; activity, negative = inhibition: at the top concentration.
% is scaled to controls: 0 for no effect and ±100 for the full control effect.

Cytochrome P450 2D6 (Homo sapiens), sequence (P10635 whole entry, looked up): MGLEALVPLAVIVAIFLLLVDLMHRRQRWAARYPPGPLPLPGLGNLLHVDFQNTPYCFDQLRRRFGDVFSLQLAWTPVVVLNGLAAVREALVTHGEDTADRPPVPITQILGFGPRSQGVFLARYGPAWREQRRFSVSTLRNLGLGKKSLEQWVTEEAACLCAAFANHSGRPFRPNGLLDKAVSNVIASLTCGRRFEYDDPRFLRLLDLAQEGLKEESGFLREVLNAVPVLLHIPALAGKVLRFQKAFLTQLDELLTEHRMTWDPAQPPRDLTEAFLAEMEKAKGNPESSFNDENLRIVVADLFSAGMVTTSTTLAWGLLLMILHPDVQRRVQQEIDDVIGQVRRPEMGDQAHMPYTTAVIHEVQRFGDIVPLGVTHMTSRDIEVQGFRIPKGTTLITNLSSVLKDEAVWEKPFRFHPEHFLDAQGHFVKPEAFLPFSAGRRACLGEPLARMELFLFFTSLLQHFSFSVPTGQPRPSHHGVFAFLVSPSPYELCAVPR

SMILES | activity, negative = inhibition | AC50
CCC(C(=O)N1CCOCC1)n1c(C(=O)OC)cc2occc21 (stereo unspecified) | -3.34% (inactive) | 
Clc1ccc(-c2cc3ccccc3[nH]2)cc1 | -18.3% (inactive) | 
CC1(C)CC(NC(=O)c2ccc3c(c2)OCO3)CC(C)(C)N1 | -9.2% (inactive) | 
c1ccc2c3c([nH]c2c1)[C@@H]1[C@H]2CC[C@H]([C@H]4CCCN[C@H]42)N1CC3 |  | 7.94 µM (active)
Cc1cccc(CNc2ncncc2-c2cccc(NS(C)(=O)=O)c2)c1 |  | 20 µM (active)
CSc1n[nH]c(-c2sccc2OCc2ccc(C)cc2)n1 | -27.3% (inactive) | 
O=C(CCN1CCCCC1)c1csc2ccccc12 |  | 1 µM (active)
O=C(Nc1ccc(S(=O)(=O)N2CCOCC2)cc1)c1ccc(CN2CCc3ccccc3C2)cc1 |  | 0.178 µM (active)
O=c1c(-c2cc(F)cc(F)c2)nc2cnc(N3CCNCC3)nc2n1C1CC1 | -10.9% (inactive) | 
COc1ccc([N+](=O)[O-])cc1NC1C2CC3CC(C2)CC1C3 (stereo unspecified) | 6.11% (inactive) | 
CS(=O)(=O)N1CCC2(CCCN(C(=O)Nc3cccc(C#N)c3)C2)CC1 | -4% (inactive) | 
O=C(Cn1nnc2ccccc21)N/N=C\C=C\c1ccccc1 | 4.01% (inactive) | 
CCCCCCCCCCCCCCCCCC(=O)O[C@H](CC(=O)O)C[N+](C)(C)C | 10.3% (inactive) | 
Cc1cc(NC(=S)Nc2ccccc2)ccc1Br |  | 2 µM (active)
CC(=O)N1CCN(S(=O)(=O)c2ccccc2)C1c1ccccc1 (stereo unspecified) | -7.43% (inactive) | 
Cc1ccc(NC(=O)CSCC(=O)Nc2ccc(N3CCOCC3)c(Cl)c2)cc1 |  | 14.1 µM (active)
COc1ccc(C(=O)n2nc(-c3ccccc3)nc2SC)cc1 |  | inactive
COc1ccc(/C=N/NC(N)=S)cc1OC(=O)c1cccc2ccccc12 | 14.2% (inactive) | 
COc1ccc(NC(=O)COC(=O)c2c(-c3ccccc3)noc2C)cc1 | -25.8% (inactive) | 
CCn1cc(C(=O)O)c(=O)c2cnc(N3CCNCC3)nc21 | 9.12% [at 25.6 µM] (inactive) | 
Cc1nc(SC2CC(=O)N(c3ccc([N+](=O)[O-])cc3)C2=O)nc2c1CCCC2 (stereo unspecified) | -1.33% (inactive) | 
O=C(O)NCc1ccccc1 (tested in a mixture with another compound) |  | 3.98 µM (active)
Cc1ccc(S(=O)(=O)/C=C\C#N)cc1 |  | 0.0158 µM (active)
COc1ccc(Br)c2c1C[C@H](C(=O)O)CC2 | 7.4% [at 11.4 µM] (inactive) | 
CS[C@@H](CC(=O)O)C(=O)O | -10.1% [at 11.4 µM] (inactive) | 
O=C(Cc1cccs1)N/N=C/C(Br)=C/c1ccccc1 | -28.8% (inactive) | 

SMILES | activity, negative = inhibition | AC50
CC1(C)N=C(N)N=C(N)N1CCCCc1ccccc1 |  | 3.16 µM (active)
N=C(N)[C@H](N=Nc1ccccc1)C(N)=O | 4.09% [at 11.4 µM] (inactive) | 
CC(=O)N(C)c1nnc(-c2cnccn2)s1 | -3.93% (inactive) | 
COc1cc(/C=C/C(=O)Nc2ccccc2C(F)(F)F)cc(OC)c1OC | 4.2% (inactive) | 
Cc1c(C(=O)O)nc(/C=C\C(=O)O)[nH]c1=O | 6.81% [at 11.4 µM] (inactive) | 
COc1ccc(N2C(=O)CCC(C(=O)O)C2c2ccc(F)cc2)cc1 (stereo unspecified) | 1.51% (inactive) | 
C[C@@H](CNC(N)=O)NC(N)=O | -3.67% [at 11.4 µM] (inactive) | 
COc1ccccc1CNc1nc(-c2ccccc2CN(C)C)nc2ccccc12 |  | 10 µM (active)
NS(=O)(=O)c1ccc(N=C2C(=O)Nc3ccccc32)cc1 | 2.35% [at 11.4 µM] (inactive) | 
CC(C)NC(=O)CC(=O)N/N=C/c1ccc(Br)cc1 | -10.9% (inactive) | 
CCCc1c(O)c2ccccc2n(-c2ccccc2)c1=O | 1.37% (inactive) | 
COC(=O)c1cc(C(=O)c2cccc(Cl)c2Cl)cn1C | -19.6% (inactive) | 
O=S(=O)(c1ccc(F)cc1)N1CC2CCCN2c2ccc(C(F)(F)F)cc21 (stereo unspecified) | -9.59% (inactive) | 
NCCCCCCCCCCN | 4.93% (inactive) | 
COCC(=O)N1CCC2(CCN(Cc3ccncc3)CC2)CC1 |  | 6.31 µM (active)
CC1CCCC(C)N1C(=O)C1CC(c2ccc(F)cc2)=NO1 (stereo unspecified) | -5.48% (inactive) | 
CN(C)S(=O)(=O)Oc1cccc(C(=O)Nc2ccc(Cl)c(Cl)c2)c1 | -74.8% (inactive) | 
Nc1c(S(=O)(=O)O)cc(Nc2cccc(S(N)(=O)=O)c2)c2c1C(=O)c1ccccc1C2=O | -9.77% [at 11.4 µM] (inactive) | 
Cc1nc2ccccn2c1C(=O)N/N=C/c1ccccc1[N+](=O)[O-] | 8.78% (inactive) | 
CC(=NCCN1CCN(C(=S)Nc2ccccc2)CC1)C1=C(O)CC(C)(C)CC1=O | 7.76% (inactive) | 
COc1cc(/C=C(\C#N)C(=O)NCC2CCCO2)c([N+](=O)[O-])cc1OC (stereo unspecified) | -17.7% (inactive) | 
Cc1ccc(CS(=O)(=O)CCC(=O)NCCCN2CCCC2)cc1 | -24.2% (inactive) | 
CCN=C(N)CSS(=O)(=O)O | -8.26% [at 11.4 µM] (inactive) | 
CCCCc1cc(=O)oc2cc(OCC(=O)N(CC)CC)ccc12 |  | 12.6 µM (active)
O=C(O)c1cc([N+](=O)[O-])ccc1NCCCc1ccccc1 |  | inactive
CC(C)CO/N=C1/C[C@@H](O)[C@@H](O)[C@@H]2[C@@H]3C(=O)N([C@@H](C)c4ccccc4)C(=O)[C@H]3CC[C@@H]12 | 17.4% [at 11.4 µM] (inactive) | 

SMILES | activity, negative = inhibition | AC50
Cc1ccc(-c2nn(-c3ccccc3)cc2CSC(=N)N)cc1 |  | 0.251 µM (active)
O=C(CCN1CCN(CC(=O)Nc2ccccc2Cl)CC1)Nc1ccccc1F |  | 1.26 µM (active)
CS(=O)(=O)N1CC(C(=O)NC2CC2)Oc2ccc(Cl)cc21 (stereo unspecified) | -34.3% (inactive) | 
O=C(c1ccco1)N1CCC2(CC1)CN(Cc1cc(C(F)(F)F)cc(C(F)(F)F)c1)C2 |  | 6.31 µM (active)
O=C(C1CCN(S(=O)(=O)N2CCOCC2)CC1)N1CCN(Cc2ccccc2)CC1 | -1.18% (inactive) | 
Cc1nc2cncnc2n(Cc2ccccc2)c1=O | -16.4% (inactive) | 
CN(CCC(=O)O)S(=O)(=O)c1ccccc1 | 4.74% [at 11.4 µM] (inactive) | 
NC(=NCc1ccc(Cl)c(Cl)c1)NC(=O)c1nc(Cl)c(N)nc1N |  | 12.6 µM (active)
CN(C)Cc1ccccc1-c1nccc(N(C)Cc2ccco2)n1 |  | 0.794 µM (active)
Cc1cc(C)nc(SCCc2cccc[n+]2C)n1 | -2.83% [at 11.4 µM] (inactive) | 
COc1cccc(Nc2ncc3ncc(=O)n(C4CC4)c3n2)c1 | -7.19% (inactive) | 
CCC1(O)c2ccccc2-c2ncccc21 (stereo unspecified) | 6.35% (inactive) | 
COc1cccc(Cn2c(=O)c(-c3cccc(C#N)c3)nc3cnc(OC)nc32)c1 | -6.2% (inactive) | 
O=C(CSc1nnc2sc3ccccc3n12)NCc1ccco1 | -17.7% (inactive) | 
CCSc1c(C(=O)NC)ccc2c1C(=O)c1ccccc1C2=O | -22.2% (inactive) | 
CCCCOc1ccc(OC(=O)c2cccnc2)cc1 | -25.1% (inactive) | 
Cc1ccc(COc2coc(CO)cc2=O)cc1 | 13.9% (inactive) | 
CC(C)(C)c1nnc(NC(=O)c2cc(-c3ccccc3)nc3ccccc23)s1 | 14.1% (inactive) | 
Cc1cc(C)n2c(SCC(=O)N(C)C3CCS(=O)(=O)C3)nnc2n1 (stereo unspecified) | -4.18% (inactive) | 
O=C(Cn1cnc([N+](=O)[O-])n1)N/N=C/c1ccccc1O | 24.4% (inactive) | 
COCCn1c(=O)c(-c2ccc(F)cc2)nc2cncnc21 | -3.99% (inactive) | 
Cc1ccc(CNC(=O)C2CC(c3ccccc3[N+](=O)[O-])=NO2)cc1 (stereo unspecified) | -28% (inactive) | 
FC(F)(F)c1cnc(/C=C/Nc2ccccc2Cl)c(Cl)c1 | 7.61% (inactive) | 
S=C1N(c2ccccc2)C(c2ccc(Cl)cc2)N2CCCN12 (stereo unspecified) | -9.66% (inactive) | 
COCCCNC(=O)/C=C/c1ccc(Cl)cc1 | -4.47% (inactive) | 
CCOC(=O)c1c(C)nc2sc3c(=O)n(-c4ccc(C(C)=O)cc4)nnc3c2c1-c1ccc(Cl)cc1 | 0.783% (inactive) | 

SMILES | activity, negative = inhibition | AC50
CCOC(=O)c1ccc(Cl)c(NC(=O)c2ccc(-c3ccccc3)cc2)c1 | -9.32% (inactive) | 
COc1cccc(Cn2c(NCc3cccnc3)nc3c2c(=O)n(C)c(=O)n3C)c1 | -24.9% (inactive) | 
N[C@@H](C(=O)O)c1ccc(P(=O)(O)O)cc1 |  | 25.1 µM (active)
O=c1cnc2cnc(N3CCOCC3)nc2n1C[C@H]1CCCO1 | 0.524% (inactive) | 
Cc1noc(C)c1-c1cc(Nc2ccc(F)cc2)ncn1 | -3.49% (inactive) | 
CS(=O)(=O)N1CCC2(CC1)CN(c1ccc(-c3ccccc3)cc1)C2 | 19.1% (inactive) | 
CC[C@]1(O)C[C@@H]2CN(CCc3c([nH]c4ccccc34)[C@](C(=O)OC)(c3cc4c(cc3OC)N(C=O)[C@H]3[C@@](O)(C(=O)OC)[C@H](C(=O)OC)[C@@]5(CC)C=CCN6CC[C@]43[C@H]65)C2)C1 | 10.5% (inactive) | 
CC(=O)N1CCc2cc(S(=O)(=O)CCC(=O)Nc3c(C)n(C)n(-c4ccccc4)c3=O)ccc21 | 9.42% (inactive) | 
O=C(N/C(=C\c1cccs1)C(=O)N1CCCCCC1)c1ccccc1 | 36.2% (inactive) | 
COCCNc1ncnc2ccc(-c3cccc(NS(C)(=O)=O)c3)cc12 | -1.19% (inactive) | 
O=c1c(-c2ccccc2)nc2cnc(N3CCOCC3)nc2n1CCc1ccccc1 | -5% (inactive) | 
CC1CSc2nc3sc4c(c3c(=O)n21)CCCC4 (stereo unspecified) | -12.8% (inactive) | 
CC(=O)O[C@]1(C)N=NC2(CCCCC2)O1 | -4.7% [at 11.4 µM] (inactive) | 
S=c1[nH]nc(-c2ccncc2)n1CC1CCCO1 (stereo unspecified) | 5.32% (inactive) | 
C[C@]1(O)CC[C@H]2[C@H]3CC=C4N5CCN=C5CC[C@@]4(C)[C@H]3CC[C@@]21C | -4.3% [at 11.4 µM] (inactive) | 
COc1ccc(-c2cc3ccccc3n2CC(O)CNCCO)cc1 (stereo unspecified) |  | 0.562 µM (active)
O=S(=O)(c1ccccc1)N1CCC[C@@]2(CCN(c3cccc(-c4ccccc4)c3)C2)C1 | -1.58% (inactive) | 
CCOc1ccc(-c2nnc3ccc(SC)nn23)cc1 | -16.4% (inactive) | 
COc1cc(COc2cc(N)c(Cl)cc2C(=O)CCC2CCN(CCNS(C)(=O)=O)CC2)cc(OC)c1 |  | 0.794 µM (active)
C[C@@H]1O[C@H]2C3=C(C(=O)[C@H]4O[C@@H]4[C@H]3O)[C@@H]1[C@@H]1[C@@H](C)OC=C3[C@H](O)[C@H]4O[C@@H]4/C(=N\OCc4ccccc4)[C@]312 | -8.47% [at 11.4 µM] (inactive) | 
CCOC(=O)Cn1nnc2c(sc3nc4c(c(-c5ccc(Cl)cc5)c32)CCC4)c1=O | -12.5% (inactive) | 
CSc1nnc2c(n1)OC(C)N(C(=O)c1ccccc1)c1ccccc1-2 (stereo unspecified) | -6.63% (inactive) | 
CCOC(=O)c1c(C)[nH]c(C)c1C(=O)COC(=O)c1ccc(S(=O)(=O)N(CC)CC)cc1 |  | 28.2 µM (active)
